From PubChem
CYP2C9 activ: increases human cytochrome P450 2C9 activity; P11712; recombinant CYP2C9, luciferin-H conversion, luminescence; hits give high values; factor 1 = untreated enzyme, 0 = blocked; activation factor at 5 µM; 1.4% of 96,000 active; AID 1024;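 active means activation factor of 2 or more for CYP2C9 at a 5 µM dose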;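 further: 0 = sulfaphenazole-blocked wells and 1 = vehicle-only wells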
CYP2C19 activ: cytochrome P450 2C19 (human) activation | P33261 | 96,000 tested, under 10 active | activation factor at 5 µM | recombinant CYP2C19, luciferin-H EGE luminescence; hits give high values; 0 = fully inhibited enzyme, 1 = untreated enzyme;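 active means activation factor of at least 2 at 5 µM in the primary screen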;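 further: 0 = wells with 2.5 mM tranylcypromine and 1 = vehicle-only wells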
Target sequence (P33261 whole entry, looked up): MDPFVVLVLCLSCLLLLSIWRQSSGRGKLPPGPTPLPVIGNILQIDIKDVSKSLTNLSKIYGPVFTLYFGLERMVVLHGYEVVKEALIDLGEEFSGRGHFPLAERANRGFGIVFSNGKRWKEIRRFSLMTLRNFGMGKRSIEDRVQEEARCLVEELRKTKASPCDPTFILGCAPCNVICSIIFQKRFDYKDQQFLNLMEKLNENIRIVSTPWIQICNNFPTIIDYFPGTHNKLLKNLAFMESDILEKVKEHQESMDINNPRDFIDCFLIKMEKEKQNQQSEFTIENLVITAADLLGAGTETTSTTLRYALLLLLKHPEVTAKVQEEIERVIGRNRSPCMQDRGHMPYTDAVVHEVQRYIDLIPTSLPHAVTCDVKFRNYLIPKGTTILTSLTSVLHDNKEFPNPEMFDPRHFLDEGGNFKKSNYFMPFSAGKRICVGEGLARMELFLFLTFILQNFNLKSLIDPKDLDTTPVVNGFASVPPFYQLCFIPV
Cav3 T inh: blocks human Cav3.2 T-type calcium channel | O95180 | Cav3.2-expressing cells, Fluo-4 calcium fluorescence FDSS; hits give low values | B-score at 10 µM | 4% of 100,000 active;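 active means single-dose well whose peak fluorescence ratio is a statistical outlier from its plate by either plate-standardised score or position-corrected B-score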
CYP2C19 inh: human CYP2C19 inhibition; P33261; CYP2C19 Supersomes, luciferin-H EGE luminescence, 30 min; inhibition, % at 5 µM; 21% of 96,000 active; AID 778;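 active means CYP2C19 inhibition above a set limit at 5 µM in the primary screen, cut at about 50% in these data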;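 further: plate controls were negative control wells for no effect and 2.5 mM tranylcypromine positive control for full effect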
CYP2C9 inh: inhibitors of human CYP2C9 | CYP2C9 Supersomes, luciferin-H conversion, luminescence | inhibition, % at 5 µM | 20% of 96,000 active | AID 777;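 active means blocking of liver enzyme CYP2C9 beyond about 50% at 5 µM, limit read from the data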
Numbers without * were called inactive; · = no result shown. In the library only some 27% were active in any assay of this set; here they are far more common.

SMILES | CYP2C9 activ | CYP2C19 activ | Cav3 T inh | CYP2C19 inh | CYP2C9 inh
Cn1c(Cc2c[nH]c3ccccc23)n[nH]c1=S | 0.6 | 0.3 | 0.94 | 67* | 38
O=C1C(O)CC2c3ccccc3CC3(CCCC3)N12 (configuration not stated) | 0.8 | 1 | 0.63 | 2 | 16
O=C(NCc1ccc2c(c1)OCO2)c1ccc(CN2CCc3ccccc3C2)cc1 | 0.6 | 0.8 | -5.3* | 24 | 41
CC12CCC(C(=O)NCc3ccc4c(c3)OCO4)(OC1=O)C2(C)C (configuration not stated) | 0.8 | 0.4 | 0.63 | 56* | 18
Cc1ccc(F)c([C@H]2C3C=CCC(c4ccccc4)C3C(=O)N2Cc2ccccc2)c1 (some centres not stated) | · | · | -1.5 | · | ·
O=C(CSc1nc2c([nH]c3ccccc32)c(=O)n1-c1ccc(F)cc1)NCc1ccco1 | 0.9 | 1 | · | 3 | 15
NC(N)=Nc1nc(CCN2C(=O)c3ccccc3C2=O)cs1 | 0.9 | 0.4 | 0.45 | 55* | 6
COC(=O)c1ccc(C)c(NC(=O)CN(c2cc(OC)ccc2OC)S(C)(=O)=O)c1 | 0.7 | 0.4 | 0.41 | 56* | 29
CCN(CC)S(=O)(=O)c1cccc(-c2nnc(SCC(N)=O)n2CCc2ccccc2)c1 | · | · | 1.6 | · | ·
O=S(=O)(c1ccc(N2CCN(S(=O)(=O)c3ccc4c(c3)OCCO4)CC2)nc1)N1CCCC1 | · | · | -0.045 | · | ·
COc1ccc(NCc2nnc(SCC(=O)Nc3cc(C(F)(F)F)ccc3Cl)o2)cc1 | 0.2 | 0.2 | -2 | 82* | 80*
COc1ccc(NC(=O)C2=C(C)Nc3ncnn3C2c2ccccc2C(F)(F)F)c(OC)c1 (configuration not stated) | 0.5 | 0.6 | · | 38 | 45
N#CCSc1n[nH]c2nc3c(c(=O)n12)C1(CCCC1)Cc1ccccc1-3 | 0.6 | 1.1 | -0.67 | -6 | 39
CC(=O)Nc1ccc(N2C(=O)CSC2c2ccc(F)cc2)cc1 (configuration not stated) | 1 | 1.2 | -0.6 | -17 | -4
COc1ccc(N2CCN(C(CNS(=O)(=O)c3cccs3)c3cccnc3)CC2)cc1 (configuration not stated) | 0.4 | 0.3 | 0.89 | 69* | 56*
Cc1cc(C)c2c(c1)SC1=NC(c3ccccc3)(C(F)(F)F)NC(=O)N12 (configuration not stated) | 0.9 | 0.8 | 0.6 | 20 | 13
CNC(=O)c1[nH]cnc1C(=O)Nc1cccc(OC)c1 | 0.7 | 0.3 | · | 67* | 32
O=C(CSc1ccccc1)Nc1cccc(NC(=O)c2ccco2)c1 | 0.6 | 0.6 | -1.3 | 36 | 44
N/C(=N\OC(=O)c1ccc(Cl)c(Cl)c1)c1ccccn1 | 1.1 | 1 | 0.21 | 1 | -10
CCn1c(SCc2nc3ccccc3c(=O)[nH]2)nc2ccccc2c1=O | · | · | -1.5 | · | ·
C#CCNC(=O)C1=C[C@H](c2ccc3c(c2)OCO3)[C@@H](CCCO)[C@H](OCC)O1 | · | · | 0.0053 | · | ·
N#Cc1cn(Cc2cccc(Cl)c2)c2ccccc12 | 0.1 | 0.1 | -4.1 | 93* | 93*
c1ccc2c(CNCCN3CCOCC3)cccc2c1 | 0.9 | 0.7 | · | 26 | 13
O=C1CCSc2ccc(Cl)cc2N1Cc1cccc(Cl)c1 | 0.9 | 0.4 | -3.4 | 64* | 14
CCOC(=O)c1c(-c2ccc(C)s2)csc1NC(=O)c1ccco1 | 1 | 1.1 | · | -5 | -4
SMILES | CYP2C9 activ | CYP2C19 activ | Cav3 T inh | CYP2C19 inh | CYP2C9 inh
CSC(=NCc1cccnc1)NS(=O)(=O)c1cccs1 | 0.9 | 0.3 | -0.26 | 65* | 13
O=c1oc2ccccc2cc1C1=Nn2c(nnc2-c2cccnc2)SC1 | 0.8 | 0.9 | 0.72 | 10 | 22
COc1cc(C(=O)N/N=C/c2ccsc2C)cc(OC)c1OC | 1 | 1 | -0.37 | 4 | 3
O=C(O)C1CC=CCC1C(=O)N1CCCC1 (configuration not stated) | 0.9 | 1.1 | 0.65 | -10 | 9
Cc1cnc(NC(=O)CSc2ncn(-c3ccccc3)n2)s1 | · | · | -0.12 | · | ·
CCS(=O)(=O)c1ccc2oc(SCC(=O)NCCC3=CCCCC3)nc2c1 | 0.3 | 0.6 | · | 44 | 72*
Cc1nc2c(Cl)cc(Cl)cc2[nH]1 | 1 | 0.8 | 0.8 | 20 | 1
O=C(Nc1ccc(N2CCN(C(=O)c3ccc(Cl)cc3)CC2)cc1)c1ccc(Br)o1 | 0.4 | 0.7 | -0.7 | 32 | 57*
Cc1ccc(Cn2c(NCCc3ccccc3)nc3c2c(=O)n(C)c(=O)n3C)cc1 | 0.9 | 1 | -0.25 | 1 | 13
Cc1ccc(-n2nnc3c(=O)n(Cc4ccccc4C)cnc32)cc1 | 1.1 | 0.9 | 1 | 11 | -6
COc1ccccc1C(=O)N1CCN(CCc2ccccc2)CC1 | 0.5 | 0.4 | 0.54 | 61* | 49
O=C(Nc1ccc2c(c1)OCO2)Oc1ccccc1 | 1 | 0.4 | -0.13 | 62* | 2
COc1cc2c(cc1OC)CN(C(=O)C(C)(C)C)CC2 | 1 | 0.6 | -0.24 | 40 | 2
COc1ccc(NC(=O)c2oc3ccccc3c2NC(=O)c2ccco2)c(OC)c1 | 0.6 | 0.9 | 0.02 | 10 | 36
COc1ccc(CN(C(=O)CN2C(=O)C(C)Oc3ccccc32)C2CCCC2)c(OC)c1 (configuration not stated) | 0.1 | 0.2 | -4.4* | 81* | 88*
OC(c1ccc(Cl)cc1Cl)C(Cc1cccnc1)n1cncn1 (configuration not stated) | 0.9 | 0.1 | · | 86* | 9
O=C1Cc2cccc3cccc1c23 | 1.1 | 1 | 0.19 | 2 | -9
C=CCn1c(-c2cccc(Cl)c2)n[nH]c1=S | 0.9 | 0.5 | -0.45 | 49 | 12
COc1cccc(C(=O)O/N=C(\N)c2ccc([N+](=O)[O-])cc2)c1 | 2* | 0.9 | 0.89 | 12 | -96
CCCCNC(=O)CCCn1c(=O)c2ccccc2n(CC(=O)NCCC2=CCCCC2)c1=O | 0.3 | 0.3 | · | 67* | 72*
Cc1ccccc1N/C(SCc1ccc(Cl)cc1)=C(/C#N)C(=O)NCc1ccco1 | 0.4 | 0.2 | -5.5* | 85* | 55*
CCOC(=O)c1c(C)c(C(=O)NCCCOC(C)C)c(C)n1C | 1.5 | 0.6 | 0.76 | 40 | -48
COc1ccc(Cl)cc1C(=O)NCC(C)C | 3.1* | 0.9 | -1.8 | 14 | -213
CCO[C@@H]1OC(C(=O)N2CCN(Cc3ccccc3)CC2)=C[C@H](C2CC2)[C@H]1CCCO | · | · | -0.026 | · | ·
CCCCn1ccc(=O)c2c(C(F)(F)F)nccc21 | 1.1 | 1.1 | 1.5 | -8 | -6
COc1cccc(-c2nnc(SCC(=O)N(C(C)C)C(C)C)o2)c1 | 1 | 0.6 | -1.7 | 36 | -3
Cc1cc(C)c(NC(=O)CSc2nnc(SCC(=O)Nc3c(C)cc(C)cc3C)n2N)c(C)c1 | 0.9 | 0.3 | 0.31 | 68* | 15
CCC(C)n1cnc2c(c1=O)c1nc3ccccc3nc1n2Cc1ccc2c(c1)OCO2 (configuration not stated) | 0 | 0.2 | -0.94 | 81* | 99*
